Experimental data from PubChem BioAssay AID504725 (Broad Institute, 2011).
Potency and affinity values are given separately. Active and inactive are the calls of the source. The rule behind the calls is not given here.

target: KSHV LANA C-terminal domain (residues 932-1162) binding to LBS DNA (UniProt O40947); assay: inhibitors of C-LANA binding to LBS DNA, dose response, biochemical, fluorescence polarization, cherry-picked samples (AID 504725); details: MBP-C-LANA / FAM-LBS DNA fluorescence polarization, percent change from plate compound-well median; series mostly up to 35 µM; activity change, negative = inhibition: at the top concentration

| SMILES | activity change, negative = inhibition |
| --- | --- |
| NNc1nnc2c3cc(F)ccc3n(Cc3ccccc3)c2n1 | 0.226% (inactive) |
| CCn1c(=O)c(C(=O)NCCN2CCCCC2)c(O)c2ccccc21 | 2.06% (inactive) |
| O=C(NCc1cccnc1)C(=O)C1C(=O)Nc2ccccc21 (stereo not drawn) | 1.28% (inactive) |
| Cc1cc2nc(SCCN3CCOCC3)[nH]c2cc1C | 1.27% (inactive) |
| Cc1cc(C)n(CCC(=O)N/N=C/c2ccc(O)cc2O)n1 | -0.287% (inactive) |
| Cc1cccc(COc2ccc(/C=N/NC(=O)c3nnn(-c4nonc4N)c3COc3ccc(F)cc3)cc2)c1 | 8.39% (inactive) |
| CCN1/C(=C2/SC(=S)N(NC(C)=O)C2=O)Sc2ccc(OC)cc21 | -98.7% (inactive) |
| CC(Sc1nc2ccccc2s1)C(=O)Nc1nnc(C(C)C)s1 (stereo not drawn) | -11.3% (inactive) |
| Cc1ccc(OCC(=O)O/N=C(\N)Cc2ccc([N+](=O)[O-])cc2)cc1C | -1.26% (inactive) |
| C=CCNC(=O)c1cn(CC)c2cc(N3CCN(C(=O)c4ccco4)CC3)c(F)cc2c1=O | 4.41% (inactive) |
| Cc1ccc(NC(=O)c2ccc(Cl)c(S(=O)(=O)N3CCc4ccccc43)c2)nc1 | -5.6% (inactive) |
| O=C1CN=C(Nc2ccccc2Cl)N1Cc1ccc2c(c1)OCO2 | -1.72% (inactive) |
| CCN(Cc1ccccc1)C(=O)c1cccc(S(=O)(=O)N2CCN(Cc3ccccc3)CC2)c1 | 6.38% (inactive) |
| O=S(=O)(O)c1cccc2cccc(Nc3ccccc3)c12 | -0.146% (inactive) |
| CN(C)CCCNC(=O)c1ccccc1Oc1ccccc1 | -1.55% (inactive) |
| O=C(N/N=C/c1ccc(N2CCOCC2)cc1)c1ccccn1 | 3.58% (inactive) |
| COC(=O)c1ccccc1OCC(=O)N1CCN(c2ccc(Cl)cc2)CC1 | 0.64% (inactive) |
| Nc1nc(-c2ccc(C(=O)O)cc2)cs1 | 0.41% (inactive) |
| Cc1cccc(N(Cc2ccccc2)C(=O)C2CCN(C(=O)c3ccccc3C)CC2)c1 | -0.766% (inactive) |

| SMILES | activity change, negative = inhibition |
| --- | --- |
| NNC(=O)C1C(O)CCC2CN3CCc4c([nH]c5ccccc45)C3CC21 (stereo not drawn) | 2.2% (inactive) |
| O=S(=O)(NCc1cccnc1)c1ccc(Cl)s1 | -0.117% (inactive) |
| CNC(=S)Nc1cccc(C(=O)OC)c1 | 3.35% (inactive) |
| O=C1C=C(c2ccoc2)N2CCC[C@H]2C1 | -8.87% (inactive) |
| NNC(=S)Nc1ccc(S(=O)(=O)N2CCOCC2)cc1 | 3.24% (inactive) |
| COc1cccc(NC(=O)CN(C)CC(=O)NCc2ccco2)c1 | -0.425% (inactive) |
| Nc1ccc2c(O)cc(S(=O)(=O)O)cc2c1 | -8.96% (inactive) |
| CCN(CC)C(=S)SC1CCCCN(C(=O)c2ccccc2)C1=O (stereo not drawn) | 0.524% (inactive) |
| COc1ccc(C(C)=O)cc1CN(C)C | 0.24% (inactive) |
| CCCCn1nc(CC(=O)O)c2ccccc2c1=O | 2.31% (inactive) |
| COc1ccc(NC(=O)Cc2nnc(SCC(=O)Nc3nccs3)n2C)cc1 | 4.6% (inactive) |
| O=C(/C=N/NC(=O)c1ccc(Cl)cc1Cl)c1ccccc1 | 2.06% (inactive) |
| COc1ccc(Cn2nnc3c(=O)[nH]c(C4CCCN(C(=O)c5ccccc5)C4)nc32)cc1 (stereo not drawn) | -4.65% (inactive) |
| O=c1c2cc(O)c(O)cc2oc2cc(O)c(C3OC(CO)C(O)C(O)C3O)c(O)c12 (stereo not drawn) | -17.7% (inactive) |
| CCOC(=O)C1=C(COC(=O)c2ccc([N+](=O)[O-])s2)NC(=O)NC1C (stereo not drawn) | -6.39% (inactive) |
| Cc1cccc(NC(=O)CN2C(=O)NC(C)(c3ccc4ccccc4c3)C2=O)n1 (stereo not drawn) | -1.85% (inactive) |
| COC(=O)c1ccc(Oc2nc(Nc3ccc(F)cc3)nc(N3CCCC3)n2)cc1 | -0.261% (inactive) |
| CN(C)C(=O)c1ccc(NC(=O)COC(=O)C2(c3ccccc3)CCCC2)cc1 | 0.523% (inactive) |
| Nc1ccccc1C(=O)N1O[C@@H]2C=C[C@H]1CC2 | -2.64% (inactive) |
